Tested on: gramicidin D channels in DC22:1PC lipid vesicles (bilayer-modifying potency)
Experiment: initial Tl+ fluorescence quench rate relative to no-drug control (NormRate, gramicidin monomer-dimer shift) (ratio (fold of control)); higher = stronger bilayer-modifying effect (equilibrium shifted toward conducting dimers), active = 1.5 or more
Settings: 10 µM; lipid concentration 50 µM; temperature: 25 °C
Experimental: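 Stopped-flow fluorescence quench assay: ANTS-loaded DC22:1PC large unilamellar vesicles doped with gramicidin D (1:2000), 50 µM lipid, equilibrated 10 min with 10 µM drug (0.1% DMSO), mixed with Tl+ quench buffer at 25°C. Initial quench rate (Tl+ influx) was fitted with a modified stretched exponential and normalised to the no-drug control rate (NormRate); duplicates from two independent LUV preparations (triplicates for 7 drugs).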

Initial Tl+ fluorescence quench rate, inactive:
Oc1c(I)cc(I)c2cccnc12 1.47
O=C(NCc1ccoc1)N1CCN(Cc2ccc3c(c2)OCO3)CC1 1.11
C[C@H]1COc2c(N3CCN(C)CC3)c(F)cc3c(=O)c(C(=O)O)cn1c23 1.04
CS(=O)(=O)Cc1nc2ccccc2oc1=O 1.08
NCC[C@H](O)C(=O)N[C@@H]1C[C@H](N)[C@@H](O[C@H]2O[C@H](CN)[C@@H](O)[C@H](O)[C@H]2O)[C@H](O)[C@@H]1O[C@H]1O[C@H](CO)[C@@H](O)[C@H](N)[C@H]1O 1.02
Nc1nccc2ccc(-c3ccc4nccn4c3)cc12 1.17
[H]/N=C(\N)c1ccc(-n2cc(-c3cc(/C(N)=N/[H])ccc3OC)nn2)cc1 1.05
CCc1cc(=O)n(C)c(S[C@H](C)C(=O)Nc2ccc(F)cc2)n1 1.15
CNC(=O)[C@H]1Cc2ccccc2N1C(=O)Cc1ccc(F)cc1 1.04
Nc1nc(N)c2c3c(sc2n1)CN(Cc1ccccc1)CC3 1.04
CCCc1ccc(S(=O)(=O)Nc2ccc(CN3CCN(CC4CC4)CC3)cc2)cc1 1.42
Cc1cc(OCC(=O)NCc2ccccc2)c2cc(Br)ccc2n1 1.45
COc1ccc2nccc(NC(=O)C3CCN(CCc4ccc(Cl)cc4)CC3)c2n1 1.09
CN1CCC(c2cc(-c3ccncc3)c(-c3ccc(F)cc3)[nH]2)CC1 1.03
NC(=O)c1cc(-c2ccsc2)ccc1OCCOc1ccccc1 1.14
O=C(Nc1ccc2c(c1)B(O)OC2)c1ccccc1C(F)(F)F 1.06
Cc1cccnc1NC(=O)c1cccc(OCc2c(C)noc2C)c1 1.07
CC(=O)NC[C@@H]1CN(c2ccc(N3CCOCC3)c(F)c2)C(=O)O1 1.08
Cc1ccc2nc(C)c(-c3ccn(Cc4ccccc4)n3)n2c1 1.28
CC[C@H](Sc1nc2ccccc2o1)C(=O)Nc1nccs1 1.18
[H]/N=C(/N)c1ccc(-c2cc(-c3ccccc3)on2)cc1 1.08
CNc1snc(C)c1C(=O)NCCOc1ccc(OC)cc1 1.06
Cc1ccc(-c2nc(CN(Cc3ccccn3)C(C)C)cs2)o1 1.21

Initial Tl+ fluorescence quench rate, active:
COc1ccc(Cl)cc1NC(=O)CN(C)C(=O)c1cnn(-c2ccccc2)n1 3.28
COC(=O)c1cccc2oc(-c3cccc(OC)c3NC(=O)c3cc(-c4ccccc4)on3)nc12 1.76
CCOc1ccc(-c2nc(NC(=O)CS(=O)(=O)c3ccccc3)sc2C)cc1 3.58
COc1cccc(OC)c1C(=O)Nc1ccc(Cl)c(-c2nc3ccccc3s2)c1 3.12
O=C1Nc2ccc(Br)cc2[C@]12NCCc1c2[nH]c2ccccc12 3.74
COc1nc2ccc(Br)cc2cc1[C@@H](c1ccccc1)[C@@](O)(CCN(C)C)c1cccc2ccccc12 6.48
COc1ccc(-c2cc(NC(=O)c3ccc(F)cc3Cl)ccc2OC)cc1 2.04
CN1CCC[C@H]1CCO[C@](C)(c1ccccc1)c1ccc(Cl)cc1 2.33
Cc1nc(-c2ccccn2)nc(N(C)CCc2ccccc2)c1Cl 2.23
O=C(c1ccc(NCCO)cc1)[C@H]1C[C@H]1c1ccc(Cl)cc1 3.55
O[C@@H](c1cc(C(F)(F)F)nc2c(C(F)(F)F)cccc12)[C@H]1CCCCN1 2.24
O=C(Nc1ccc(N2CCNCC2)cc1)c1ccn2ncc(-c3cccc(Cl)c3)c2n1 2.57
Cc1cc(C)cc(COc2ccc3c(C)c(CCC(=O)O)c(=O)oc3c2C)c1 2.64
CN1CCC(NCc2cccc(-c3ccc(S(=O)(=O)NCc4ccccc4)cc3)c2)CC1 1.94
Cc1ccc(S(=O)(=O)Nc2ccc(CN3CCN(C(=O)c4cccc(C#N)c4)CC3)cc2)cc1 1.5

From the supplement of paper PMC9948646
